Most compounds without a hit are left out; they make up all but 19% or so of the library.
Shiga inhibitor: blocks Shiga toxin action in Vero cells. Vero cells, Shiga toxin protein synthesis inhibition reporter. inhibition, % at 38.7 µM. actives 9.2% (n = 290,000); in the data active = inhibition mostly above about 28%, no sharp cut-off; inactive = mostly below about 43%; note: 0% is about no effect
CHX counter: affects cycloheximide protein synthesis inhibition readout, counter-screen. max response, %. actives 12% (n = 300,000). cell reporter, cycloheximide protein synthesis inhibition counterscreen; in the data active = max response mostly above about 13%, no sharp cut-off; inactive = mostly below about 14%; note: read at 38.3 µM for the half of the compounds with a filed dose; 0% is about no effect
Pf growth 96h: P. falciparum growth inhibition at 96 hours; actives 6.9% (n = 320,000); Potency, µM (doses to about 28.7 µM), inactives show at the top dose activity change, negative = inhibition, hits mostly inhibitors; P. falciparum luciferase reporter growth, 96 h; note: potency is the fitted concentration of half-maximal effect; % is set by controls: 0 for no effect and ±100 for the full control effect
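Luminescence readout: decreased luciferase signal marks inhibited growth of reporter-expressing P. falciparum in infected red cells (2% hematocrit, 0.05% parasitemia final), exposed to compound two generations (96 h, 37 C, 5% CO2).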
Lassa entry inh: blocks Lassa virus binding to or entry into cells | Lassa virus pseudotype entry inhibition, cell reporter | actives 1.2% (n = 300,000) | Potency, µM (top dose mostly 37.9 µM), inactives show top-dose activity change, negative = inhibition, usual class: inhibitors | AID 540256; calls by dose curve; tested in HEK293 cells; note: potency is the fitted concentration of half-maximal effect; % is set by controls: 0 for no effect and ±100 for the full control effect; nearly all actives have a fitted effect of over 50% in size
Pf growth 48h: P. falciparum growth inhibition at 48 hours (one generation) | P. falciparum luciferase growth in erythrocytes, 48 h | Potency, µM (highest dose often 28.7 µM), without a hit: at the top dose activity change, negative = inhibition, most hits filed as inhibitors | AID 504832 | actives 5.9% (n = 310,000); note: potency is the fitted concentration of half-maximal effect; % is set by controls: 0 for no effect and ±100 for the full control effect
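First compound was added to culture medium, then infected red cells at 0.1% parasitemia and 2% hematocrit (final). After incubation at 37 C under 5% CO2, luciferase detection reagent was dispensed and light output recorded.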
Marburg entry inh: blocks Marburg virus binding to or entry into cells; Potency, µM (titrated, usually from 37.8 µM), inactives show top-dose activity change, negative = inhibition, actives largely listed as inhibitors; actives 1.8% (n = 300,000); Marburg virus pseudotyped entry inhibition, cell reporter; calls by dose curve; tested in HEK293 cells; note: potency is the fitted concentration of half-maximal effect; % is set by controls: 0 for no effect and ±100 for the full control effect
The depositor's hits bear a star; [ ] = another dose, or the depositor's remark. Unless noted, calls come from the whole dose curve; as a rule, active = well fitted inhibition curve with a large enough effect; inconclusive = small, poorly fitted or top-dose-only effect, or another doubt; inactive = no such curve, though single readings can be large or run the other way.

Fc1ccc(-n2ncc3c(NCCCc4ccccc4)ncnc32)cc1 was read as Lassa entry inh 3.2%[46.1 µM].
Screening COCCn1c(C)cc(C(=O)COC(=O)c2ccc(N3CCCC3=O)cc2)c1C returned Shiga inhibitor 9.1, CHX counter 6.4, Pf growth 96h inconclusive, Lassa entry inh -8.2%, Pf growth 48h 20.4% and Marburg entry inh 13.3%[46.1 µM].
COC(=O)c1c2c(nc3ccccc13)CCC2 was read as Shiga inhibitor -6.3, CHX counter 7.1, Pf growth 96h inconclusive, Lassa entry inh -3.0% and Marburg entry inh 2.8%.
Screening CC(C)c1nc2sc3c(SCC(=O)NCc4ccco4)ncnc3c2c2c1CCC2 returned Shiga inhibitor -8.5, CHX counter 2.0, Pf growth 96h 0.0%, Lassa entry inh inconclusive, Pf growth 48h 90.1% and Marburg entry inh inconclusive.
Cc1ccccc1NC(=O)NC1(C(=O)N2CCC(O)CC2)CCCCC1 was read as Shiga inhibitor -23.3, CHX counter -2.5, Pf growth 96h 0.6%, Lassa entry inh 9.6%[46.1 µM], Pf growth 48h -12.3% and Marburg entry inh 16.0%[46.1 µM].
For CC1CCN(S(=O)(=O)c2cccc(C(=O)NC3CCCCC3)c2)CC1 the results were Shiga inhibitor 1.4, CHX counter 3.7, Pf growth 96h 185.4%, Lassa entry inh inconclusive, Pf growth 48h inconclusive and Marburg entry inh 14.7%[46.1 µM].
For CN(C)C(CNC(=O)c1ccc(S(=O)(=O)Nc2ccccc2)cc1)c1ccco1 (configuration not stated) the results were Pf growth 96h -19.3%, Lassa entry inh -2.6%, Pf growth 48h inconclusive and Marburg entry inh -14.1%.
Screening O=C(O)c1ccccc1SC1CC(=O)N(c2cccc3ccccc23)C1=O (configuration not stated) returned Shiga inhibitor 20.2, CHX counter -2.8, Pf growth 96h 59.5%, Lassa entry inh -0.6%, Pf growth 48h 2.08µM* and Marburg entry inh -3.4%[46.1 µM].
`COc1cc(/C=N/NC(=O)Cn2nnc3ccccc32)ccc1O` gave Shiga inhibitor 18.8, CHX counter 8.2, Pf growth 96h 34.2% and Pf growth 48h 0.0%.
Cc1ccc(-c2nn(-c3cccc(F)c3)cc2CNCc2cccnc2)o1 was read as Shiga inhibitor 26.9, CHX counter 10.1*, Pf growth 96h 26.2%, Lassa entry inh inconclusive, Pf growth 48h inconclusive and Marburg entry inh inconclusive.
Screening Cc1ccc(S(=O)(=O)n2ccc3c2CCCC3=O)cc1 returned Shiga inhibitor -6.3, CHX counter -2.6, Pf growth 96h -0.6%, Lassa entry inh 2.2%[46.1 µM], Pf growth 48h -20.0% and Marburg entry inh 1.1%[46.1 µM].
Screening CN(C(=O)CCN1C(=O)C(C)(C)Nc2ccccc21)c1ccccc1 returned Shiga inhibitor -9.8, CHX counter -1.1, Pf growth 96h inconclusive, Lassa entry inh -2.2%, Pf growth 48h inconclusive and Marburg entry inh -3.2%.
Screening CCCCc1nc(Cl)c(C#N)c2c1CSC(C)(C)C2 returned Shiga inhibitor -8.7, CHX counter -1.5, Pf growth 96h 18.0% and Pf growth 48h 6.1%.
Screening O=C(N/N=C/c1ccc(Br)o1)c1ccc2c(c1)OCCO2 returned Shiga inhibitor 100.8*, CHX counter 57.4*, Pf growth 96h 8.2%, Lassa entry inh -6.1%, Pf growth 48h 56.8% and Marburg entry inh inconclusive.
Screening Cc1ccc(/C=N\NC(=O)c2ccc3c(c2)OCO3)o1 returned Shiga inhibitor 52.7, CHX counter 36.7*, Pf growth 96h 1.31µM* and Pf growth 48h 66.5%.
C/C(=N\N1CCN(c2ccccc2)CC1)c1ccccc1O was read as Shiga inhibitor 32.6, CHX counter 23.1*, Pf growth 96h inconclusive and Pf growth 48h 16.6%.
`OCC1(Cc2ccccc2)CCN(Cc2cccc(F)c2F)CC1` gave Shiga inhibitor -11.0, CHX counter 1.7, Pf growth 96h inconclusive and Pf growth 48h inconclusive.
Screening Cc1cc(/C=C2/SC(=O)N(CC(=O)N3CCOCC3)C2=O)c(C)n1-c1ccccc1F returned Shiga inhibitor 46.8*, CHX counter 22.1*, Pf growth 96h 29.8% and Pf growth 48h 67.2%.
Screening COC(=O)c1cccc(C23CC4(C2)[C@H](CN(Cc2ccc(C(F)(F)F)cc2)[C@@H]4c2ccccc2)C3c2ccccc2)c1 (some centres not stated) returned Shiga inhibitor -6.3, CHX counter -4.3, Pf growth 96h inconclusive and Pf growth 48h inconclusive.
Cc1cc(C)nc(SCC(=O)Nc2ncc3c(n2)CC(C)(C)CC3=O)n1 was read as Shiga inhibitor 26.4, CHX counter -4.0, Pf growth 96h inconclusive, Lassa entry inh -7.8%, Pf growth 48h -3.5% and Marburg entry inh 13.8%.
Screening O=C(COc1ccccc1)N(Cc1ccco1)C1CCS(=O)(=O)C1 (configuration not stated) returned Shiga inhibitor -6.9, CHX counter 9.2, Pf growth 96h 52.6%, Lassa entry inh 0.5%, Pf growth 48h 39.1% and Marburg entry inh -0.8%.
CCOC(=O)c1cccc(NC(=O)Nc2cc(OC)ccc2OC)c1 was read as Shiga inhibitor 16.6, CHX counter -1.3, Lassa entry inh 16.4µM*, Pf growth 48h 15.7% and Marburg entry inh inconclusive.
Screening O=C(/C=C/c1ccccc1Cl)Nc1cccc(S(=O)(=O)NC2=NCCCCC2)c1 returned Shiga inhibitor 64.6*, CHX counter 23.0*, Pf growth 96h inconclusive, Lassa entry inh 6.3%, Pf growth 48h 0.0% and Marburg entry inh inconclusive.
Screening Fc1cnc(Cl)nc1NC1CCCCC1 returned Shiga inhibitor -3.9, CHX counter 0.4, Pf growth 96h 4.65µM*, Pf growth 48h 23.6% and Marburg entry inh -3.9%.
Screening O=C1c2ccccc2C(=O)c2c(NCCc3ccc(O)cc3)ccc(NCCc3ccc(O)cc3)c21 returned Lassa entry inh 5.17µM* and Marburg entry inh 20.6µM*.
For Cc1ccc(C(=O)OCC(=O)N2C(C)CCCC2C)cc1S(=O)(=O)N1CCCCC1 (configuration not stated) the results were Pf growth 96h -11.9%, Lassa entry inh inconclusive, Pf growth 48h inconclusive and Marburg entry inh -10.4%[46.1 µM].
Screening Clc1ccc(OCCN2CCCCC2)c(Cl)c1 returned Shiga inhibitor -6.8, CHX counter -1.2, Pf growth 96h inconclusive, Lassa entry inh 0.0% and Marburg entry inh inconclusive.
For O=C1NC(=S)NC1(c1ccccc1)c1ccccc1 the results were Lassa entry inh 5.2% and Marburg entry inh -4.7%.
Screening COCC(C)NC(=O)CSc1nc2ccccc2n1CCc1ccccc1 (configuration not stated) returned Shiga inhibitor -22.6, CHX counter -4.2, Pf growth 96h 10.4µM*, Pf growth 48h -22.7% and Marburg entry inh 3.4%.
